# According to PubChem BioAssay (EPA / NIEHS):
# “And” between values parts separate entries of the source, which are not always exact repeats. Equal values may be shown once. Inconclusive results are not listed. The source made the active and inactive calls. Rule for the calls, unless noted: active = hit-call score of the fitted dose curve at least 0.9, where 1 is the maximum; inactive = score below 0.9.
# Tests used:
# [1] = read-out: Macrophage colony-stimulating factor (MCSF), CSF1 (gene 1435); assay: BSK_IMphg_MCSF: BioMAP Diversity Plus: IMphg Assay for Macrophage colony-stimulating factor (MCSF) Biomarker Activity (AID 2284293); conditions: primary human endothelial cells with macrophages
# Procedure, shortened: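 M-CSF was measured by ELISA in human venular endothelial cell/macrophage co-cultures dosed for 24 hours. Sulforhodamine B staining of parallel cultures assessed cytotoxicity; data fitted against DMSO baseline.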
# [2] = read-out: Interleukin-10 (IL10), IL10 (gene 3586); assay: BSK_IMphg_IL10: BioMAP Diversity Plus: IMphg Assay for Interleukin-10 (IL10) Biomarker Activity (AID 2284294); conditions: primary human endothelial cells with macrophages
# Procedure, shortened: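 IL-10 read by ELISA after 24 h chemical exposure of primary human venular endothelial cell/macrophage cocultures, with DMSO as baseline. Parallel SRB staining (560 nm) gauged overt cytotoxicity.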
# [3] = BSK_IMphg_SRB.Mphg: Macrophage Viability Assessment in the BioMAP Diversity Plus: IMphg Assay (AID 2284295); conditions: primary human endothelial cells with macrophages
# Procedure, shortened: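 Cytotoxicity read-out: parallel cultures fixed with 10% TCA, stained with 0.1% sulforhodamine B, read at 560 nm. System combines venular endothelium and macrophages; sampled 24 h post-dosing, fitted positively relative to DMSO control.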
# TTR (gene 7276) = assay: CCTE_GLTED_hTTR_0.5uM: CCTE's human Transthyretin (hTTR) Inhibition Assay, with 0.5uM TTR, Great Lakes Toxicology and Ecology Division (GLTED) Lab (AID 2284320)
# Procedure, shortened: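 Probe (ANSA) displacement from 0.5 uM human transthyretin was followed by fluorescence (ex 380, em 475) after a 2 h incubation with chemical. Activity was scored as signal loss and fitted positively relative to DMSO.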
# [4] = CCTE_Padilla_ZF_Score.Craniofacial: CCTE's 144 Hour Post-fertilization zebrafish Assay Score for Craniofacial Malformation, Padilla Lab (AID 2284405)
# Procedure, shortened: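 Craniofacial defects were scored at 6 dpf by two blinded observers using stereomicroscopy. Exposure of wild-type embryos began at 6–8 hpf in sealed wells of 10% Hanks' solution at 26C, with chemical removed by rinsing at 5 dpf.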
# [5] = CCTE_Padilla_ZF_Score.Edema: CCTE's 144 Hour Post-fertilization zebrafish Assay Score for Edema Malformation, Padilla Lab (AID 2284406)
# Procedure, shortened: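 Edema scored at 6 dpf by two blinded observers under a stereo microscope, in single outbred wild-type larvae exposed from 6-8 hpf in sealed wells (Hanks', 26C, 14:10 h light) and chemical-free after a 5 dpf rinse.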
# [6] = CCTE_Padilla_ZF_Score.Spine: CCTE's 144 Hour Post-fertilization zebrafish Assay Score for Spine Malformation, Padilla Lab (AID 2284407)
# Procedure, shortened: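 Spine malformation scored at 6 dpf by two independent blinded observers under stereomicroscope, after static sealed exposure from 6–8 hpf at 26C in Hanks' solution with rinse on 5 dpf. Positive-direction fit against DMSO control.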
# [7] = CCTE_Padilla_ZF_Score.Swim_bladder: CCTE's 144 Hour Post-fertilization zebrafish Assay Score for Swim Bladder Malformation, Padilla Lab (AID 2284408)
# Procedure, shortened: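 Swim bladder inflation scored at 6 dpf by two blinded observers under a stereo microscope. Exposure ran from 6–8 hpf in sealed wells of 10% Hanks' at 26C, with rinsing at 5 dpf; DMSO served as baseline.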
# [8] = CCTE_Padilla_ZF_Score.Position: CCTE's 144 Hour Post-fertilization zebrafish Assay Score for Position, Padilla Lab (AID 2284409)
# Procedure, shortened: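 Wild-type zebrafish embryos (with chorions) exposed singly from 6–8 hpf in sealed wells of Hanks' solution at 26C, rinsed at 5 dpf. At 6 dpf, blinded assessors scored abnormal water-column position by brightfield stereomicroscopy, relative to DMSO.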
# [9] = CCTE_Padilla_ZF_Score.Living: CCTE's 144 Hour Post-fertilization zebrafish Assay Score for Viability, Padilla Lab (AID 2284410);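 note: larval death at 6 dpf judged by absent heartbeat or coagulation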
# Procedure, shortened: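 Mortality at 6 dpf, judged as absent heartbeat or coagulation by two blinded observers, after sealed static exposure beginning at 6–8 hpf at 26C. Larvae were rinsed free of chemical at 5 dpf, and activity was fitted relative to DMSO.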
# [10] = CCTE_Padilla_ZF_Score.General: CCTE's 144 Hour Post-fertilization zebrafish Assay Score for General Malformation, Padilla Lab (AID 2284411)
# Procedure, shortened: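 Malformation, death and hatching were scored at 6 dpf by two blinded observers under a stereo microscope. Embryos were dosed singly from 6-8 hpf in sealed plates of 10% Hanks' at 26C and rinsed on 5 dpf; DMSO baseline.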
# [11] = CCTE_Padilla_ZF_Score.Tail: CCTE's 144 Hour Post-fertilization zebrafish Assay Score for Tail Malformation, Padilla Lab (AID 2284414)
# Procedure, shortened: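 Tail malformations were scored at 6 dpf by two blinded assessors under a stereo microscope. Chorionated embryos had been exposed from 6-8 hpf in sealed wells of 10% Hanks' at 26 C, then rinsed free of chemical at 5 dpf.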
# [12] = CCTE_Padilla_ZF_Score.Blood_pooling: CCTE's 144 Hour Post-fertilization zebrafish Assay Score for Blood Pooling, Padilla Lab (AID 2284415)
# Procedure, shortened: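 Blood pooling was scored at 6 dpf under a stereo microscope by two blinded assessors, fitted upward against DMSO. Single embryos were dosed at 6–8 hpf in 10% Hanks', kept sealed at 26C (14:10 h cycle) and rinsed at 5 dpf.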
# [13] = CCTE_Padilla_ZF_Score.Any: CCTE's 144 Hour Post-fertilization zebrafish Assay Score for Any Mortality or Malformation, Padilla Lab (AID 2284416)
# Procedure, shortened: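 Wild-type zebrafish embryos with chorions, one per well in 10% Hanks' from 6–8 hpf, dosed in sealed plates at 26 C, 14:10 h light:dark; rinsed at 5 dpf; blinded scoring at 6 dpf for death or malformation, versus DMSO.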
# [14] = target: human Matrix Metalloproteinase-9 (MMP9), MMP9 (gene 4318) (UniProt P14780); assay: NVS_ENZ_hMMP9: NovaScreen (NVS) Enzymatic Assay for human Matrix Metalloproteinase-9 (MMP9) (AID 2283190; active = hit-call score of the fitted dose curve at least 0.9, where 1 is the maximum;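 note: cell-free recombinant MMP9 protease activity read by fluorescent substrate signal; active means inhibition seen as loss of fluorescence signal versus DMSO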)
# Chain of human Matrix Metalloproteinase-9 (MMP9), MMP9 (gene 4318) (P14780 whole entry, looked up): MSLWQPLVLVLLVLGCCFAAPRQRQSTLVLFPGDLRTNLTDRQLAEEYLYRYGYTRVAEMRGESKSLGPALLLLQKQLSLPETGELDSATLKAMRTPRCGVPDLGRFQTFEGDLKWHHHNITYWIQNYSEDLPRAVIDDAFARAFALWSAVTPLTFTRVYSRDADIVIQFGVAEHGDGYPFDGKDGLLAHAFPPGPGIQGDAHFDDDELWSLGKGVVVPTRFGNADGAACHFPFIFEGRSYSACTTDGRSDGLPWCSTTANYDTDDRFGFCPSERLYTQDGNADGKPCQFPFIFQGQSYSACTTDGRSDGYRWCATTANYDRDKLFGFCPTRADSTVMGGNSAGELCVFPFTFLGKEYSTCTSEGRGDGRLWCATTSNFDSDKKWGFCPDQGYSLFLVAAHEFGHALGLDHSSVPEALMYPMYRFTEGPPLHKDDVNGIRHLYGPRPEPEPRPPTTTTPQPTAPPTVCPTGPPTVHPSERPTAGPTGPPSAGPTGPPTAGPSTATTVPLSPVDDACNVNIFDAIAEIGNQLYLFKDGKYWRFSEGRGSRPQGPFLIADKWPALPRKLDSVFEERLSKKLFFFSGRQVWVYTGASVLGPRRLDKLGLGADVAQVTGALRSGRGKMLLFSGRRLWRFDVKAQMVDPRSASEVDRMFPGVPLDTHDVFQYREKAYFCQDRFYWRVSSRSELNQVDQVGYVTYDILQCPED
# Procedure, shortened: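 Screening concentration 25 uM, duplicate wells, then dose series for confirmation. Cell-free enzymatic reaction measured by fluorescence intensity 1 h post-dosing; decreased signal versus DMSO taken as activity.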
# [15] = CCTE_Mundy_HCI_Cortical_Synap_Neur_Matur_BPCount: CCTE's Synaptogenesis and Neurite Maturation Assay in rat cortical cells for Branch Point Count, Mundy Lab (AID 2284211)
# Procedure, shortened: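 HCI read-out of branch points from MAP2/synaptophysin/Hoechst immunofluorescence; rat cortical cultures, AraC DIV 5, dosing DIV 7, fixed DIV 12; fit in positive direction vs DMSO baseline.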
# [16] = CCTE_Mundy_HCI_Cortical_NOG_NeuriteCount: CCTE's Neurite Outgrowth Assay in rat cortical cells for Neurite Count, Mundy Lab (AID 2284212);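 note: cells fixed about two days after chemical exposure began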
# Procedure, shortened: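 Rat cortical primary cells; compound added 2 h post-plating, 1/10 dilution of working solution. Anti-betaIII-tubulin/AF488 ICC; ArrayScan neurite count vs DMSO.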
# [17] = CCTE_Mundy_HCI_Cortical_NOG_NeuriteLength: CCTE's Neurite Outgrowth Assay in rat cortical cells for Neurite Length, Mundy Lab (AID 2284213);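 note: neurites imaged about 48 to 50 h after chemical exposure began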
# Procedure, shortened: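 First, rat primary cortical cells were plated and, 2 h later, given test chemical as a 1/10 dilution. Finally, βIII-tubulin immunostaining enabled automated imaging of neurite length.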
# [18] = CCTE_Mundy_HCI_Cortical_Synap_Neur_Matur_NeuriteLength: CCTE's Synaptogenesis and Neurite Maturation Assay in rat cortical cells for Neurite Length, Mundy Lab (AID 2284214)
# Procedure, shortened: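 Neurite length quantified by automated high-content imaging of MAP2, synaptophysin and Hoechst staining. Rat cortical cells received chemical from DIV 7 to DIV 12 […], glial growth arrested by AraC at DIV 5; DMSO baseline.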
# [19] = CCTE_Mundy_HCI_Cortical_Synap_Neur_Matur_NeuriteSpotCountPerNeuron: CCTE's Synaptogenesis and Neurite Maturation Assay in rat cortical cells for Neurite Spot Count per Neuron Count, Mundy Lab (AID 2284215)
# Procedure, shortened: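 Rat primary cortical cells received AraC at DIV 5, then chemicals with a media change at DIV 7, and were fixed at DIV 12. Synaptophysin puncta on MAP2-stained neurites per neuron were counted by high-content imaging, fitted relative to DMSO.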
smiles,measurement,setting,value
OC(C(F)(F)F)(C(F)(F)F)C(O)(C(F)(F)F)C(F)(F)F,AC50,[1],20 µM (active) and 8.19 µM (active)
same,AC50,[2],23.6 µM (active) and 21.1 µM (active)
same,AC50,[3],41.5 µM (active) and 37.7 µM (active)
same,AC50,TTR (gene 7276),11 µM (active)
same,AC50,[4],2.57 µM (active)
same,AC50,[5],2.66 µM (active)
same,outcome,[6],inactive
same,AC50,[7],2.66 µM (active)
same,outcome,[8],inactive
same,AC50,[9],11.8 µM (active)
same,AC50,[10],1.18 µM (active)
same,outcome,[11],inactive
same,outcome,[12],inactive
same,AC50,[13],2.21 µM (active)
CCO[Si](OCC)(OCC)c1ccccc1,AC50,[14],1.37 µM (active)
CNCCC(Oc1ccc(C(F)(F)F)cc1)c1ccccc1 (stereo not given),AC50,[15],6.57 µM (active)
same,AC50,[16],14.7 µM (active)
same,AC50,[17],12.2 µM (active)
same,AC50,[18],6.03 µM (active)
same,AC50,[19],8.96 µM (active)
